Sampled rows, rich in hits. Any-hit rate of the full collection: about 0.55%.
TCR activator: Activators of T cell receptors: qHTS campaign; primary human leukocytes, anti-CD3, IL-2 HTRF, 48 h; 330,000 tested, under 10 active; AID 504894, 2011; Potency, µM (doses to about 9.22 µM), for the others: at the highest dose activation of IL-2 secretion, actives largely listed as activators; also: % of control where 0% means no effect
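1) Mix primary human leukocytes, a-CD3 beads and compound. 2) Incubate 48 hr. 3) Add HTRF IL-2 reagents (a-IL-2-K, a-IL-2-d2).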
TSHR antagonist: Antagonists of the Thyroid Stimulating Hormone Receptor: HTS campaign; 330,000 compounds, 0.2% hits; AID 504810, 2011; TSHR-expressing cells, TSH-stimulated cAMP HTRF, 2 h; stronger effect = lower value; activity change, negative = inhibition, % at 11.5 µM; Thyrotropin receptor (Homo sapiens), P16473;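 active = activity change below a set negative limit, meaning inhibition stronger than a set level, cut at about -70% in these data; inconclusive = activity change between two set negative limits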; also: % is scaled to controls: 0 for no effect and ±100 for the full control effect
Target sequence (P16473 whole entry, looked up): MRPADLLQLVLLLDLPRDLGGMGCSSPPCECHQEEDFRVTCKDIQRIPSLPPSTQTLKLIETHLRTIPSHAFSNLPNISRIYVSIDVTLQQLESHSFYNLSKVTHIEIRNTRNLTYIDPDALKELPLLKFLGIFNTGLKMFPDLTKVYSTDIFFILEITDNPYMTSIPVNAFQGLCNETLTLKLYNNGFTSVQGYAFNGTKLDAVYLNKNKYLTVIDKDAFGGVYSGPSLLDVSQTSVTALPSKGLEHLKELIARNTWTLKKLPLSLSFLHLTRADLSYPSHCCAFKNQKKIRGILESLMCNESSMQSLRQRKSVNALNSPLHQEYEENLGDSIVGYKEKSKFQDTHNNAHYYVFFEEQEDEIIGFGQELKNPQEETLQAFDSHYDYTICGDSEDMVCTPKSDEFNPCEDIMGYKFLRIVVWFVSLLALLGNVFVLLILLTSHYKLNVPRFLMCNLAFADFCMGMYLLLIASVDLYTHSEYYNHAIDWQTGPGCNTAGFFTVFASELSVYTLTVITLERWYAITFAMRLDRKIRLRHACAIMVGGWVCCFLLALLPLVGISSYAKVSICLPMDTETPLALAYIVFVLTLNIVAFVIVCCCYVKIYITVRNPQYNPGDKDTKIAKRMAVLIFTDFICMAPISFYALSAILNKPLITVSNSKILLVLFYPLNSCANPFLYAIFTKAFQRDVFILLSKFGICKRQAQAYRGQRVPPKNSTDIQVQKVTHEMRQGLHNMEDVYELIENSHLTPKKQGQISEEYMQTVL
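Inhibition of cAMP made by TSHR-expressing cells under TSH stimulation (4nM final, EC80; 2 h, 37 deg C) is quantified with a one-step lysis HTRF kit, anti-cAMP cryptate versus cAMP-d2.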
RGS4 inhibitor: Inhibitors of Regulator of G Protein Signaling (RGS) 4: qHTS. Regulator of G-protein signaling 4 (Homo sapiens), P49798. Transcreener GDP fluorescence polarization, RGS4-accelerated GTP hydrolysis. 390,000 compounds, 0.039% hits. Potency, µM (highest dose often 114 µM), for the others: at the top dose activity change, negative = inhibition, hits mostly inhibitors. AID 504845, 2011; also: potency is read from the fitted curve at half-maximal effect; % is scaled to controls: 0 for no effect and ±100 for the full control effect; nearly all actives have a fitted effect of over 75% in size
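MLSMR compounds (23 nl, pin-transferred) preincubated 10 min at room temperature with a 500nM (2x) first reagent, then RGS4 at 900nM (2x) plus Transcreener GDP mix added; fluorescence polarization (620/688 nm) read before and after 90 min at 30 °C.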
Akt phos inh: HTS Assay for Inhibitors of Akt Phophorylation: Primary Screen. Neuro2A IGF-stimulated pAkt S473 HTRF, 20 min; stronger effect = lower value. activity change, % for hits at 50 µM. 360,000 compounds, 0.32% hits; in the data active = activity change below about -80%; inconclusive = mostly about -51% to -80%; also: % is scaled to controls: 0 for no effect and ±100 for the full control effect
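Single-point screen (50 µM final compound) in Neuro2A cells stimulated 20 min with 6 nM IGF at 37 deg C. After lysis, Ser473-phosphorylated Akt read by HTRF (ex 330 nm, em 615/665 nm) as the 665/615 ratio.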
LDHA block: qHTS assay for inhibitors of human lactate dehydrogenase; activity change, % (values are at about 110 or 230 µM); 480,000 compounds, 0.15% hits; purified LDHA, NADH/diaphorase-resazurin fluorescence; stronger effect = lower value; L-lactate dehydrogenase A chain (Homo sapiens), P00338; in the data active = activity change below about -30%; inconclusive = mostly about -25% to -30%;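 also: plate controls were DMSO wells for no effect and wells without enzyme for full effect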
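LDH5 2 nM; NADH 0.06 mM, pyruvate 0.2 mM; 200 mM Tris pH 7.4, EDTA, Tween-20; 5 min RT. Detection: diaphorase 0.133 mg/mL + resazurin 37 µM, fluorescence ex540/em590 at 0 and 20 min; normalized to enzyme-free and DMSO wells.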
GRP78 ERSR act: qHTS for Inducers of the Endoplasmic Reticulum Stress Response (ERSR) in Human Glioma: qHTS | AID 602332, 2012 | U87-MG GRP78 promoter luciferase reporter, 16 h | 420,000 compounds, 0.02% hits | Potency, µM, for the others: at the highest dose activation, most hits filed as activators; also: potency is read from the fitted curve at half-maximal effect; series mostly up to about 76 µM; % of control where 0% means no effect; nearly all actives have a fitted effect of over 35% in size
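Stably transfected U87-MG glioma cells carrying a GRP78-based luciferase sensor; 16 h compound incubation. Luminescence end-point read 10 min after Bright-Glo addition at room temperature.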
Numbers without * were called inactive; [ ] = dose if it differs, or a comment. Unless noted, calls follow the shape of the dose curve; as a rule, active = well fitted curve in the direction sought with a large enough effect; inconclusive = small, poorly fitted or top-dose-only effect, or another doubt; inactive = no such curve, though single readings can be large; an effect the other way counts as inactive or inconclusive.

How did COc1cc(C2CC(=O)Oc3c2c(=O)[nH]c2ccccc32)cc2c1OCO2 (stereo not given) do in these assays?
LDHA block: -38*

Results for N#Cc1c(-c2ccccc2)cc(-c2cccs2)nc1S(=O)Cc1ccccc1 (stereo not given) ?
LDHA block: 4

Results for CSc1ccccc1NC(=O)/C(=C/c1ccco1)c1ccccc1 ?
LDHA block: -4

What do the screens show for `Cc1cc(C)nc(NS(=O)(=O)c2ccc(Nc3nc(-c4ccc(C(C)C)cc4)cs3)cc2)n1`?
LDHA block: -3

What do the screens show for `O=S(=O)(c1ccccc1)N1CCN(c2cc(-c3ccccc3)nc3ncnn23)CC1`?
TSHR antagonist: 8; RGS4 inhibitor: 11%; Akt phos inh: -88%*; LDHA block: -2; GRP78 ERSR act: -2%

What do the screens show for `O=C(Nc1cc(Cl)ccc1Cl)c1cc([N+](=O)[O-])cc(Br)c1O`?
RGS4 inhibitor: -19%; LDHA block: -54*; GRP78 ERSR act: -1%

What do the screens show for `COc1ccc(OC)c(S(=O)(=O)N2CCN(CC(O)CN3CCOCC3)CC2)c1` (stereo not given)?
TCR activator: -14%; TSHR antagonist: 25; RGS4 inhibitor: 6%; Akt phos inh: inactive; LDHA block: -4; GRP78 ERSR act: -1%

How did O=Cc1cccc2[nH]ccc12 do in these assays?
LDHA block: -4

Results for COc1ccccc1C(=O)N1CCN(C2CCN(Cc3ccccc3)CC2)CC1 ?
TCR activator: 6%; RGS4 inhibitor: 19%; Akt phos inh: inactive; LDHA block: -16; GRP78 ERSR act: -2%

Results for CCN(CC)C(=O)CN(C1CCCCC1)S(=O)(=O)c1ccc(Br)cc1 ?
LDHA block: -37*

How did COc1ccc(C(=O)N2CCN(C3CCN(Cc4ccccc4)CC3)CC2)cc1OC do in these assays?
TCR activator: 6%; TSHR antagonist: 9; RGS4 inhibitor: 25%; Akt phos inh: inactive; LDHA block: -40*; GRP78 ERSR act: -2%

How did Cc1nn(-c2ccc(Cl)cc2)c(=O)c2ccccc12 do in these assays?
TCR activator: -14%; TSHR antagonist: -8; RGS4 inhibitor: 2%[56.9 µM]; Akt phos inh: inactive; LDHA block: -12; GRP78 ERSR act: 5%

What do the screens show for `Cc1cccc(CN2CCN(Cc3ccco3)CC2)c1`?
TSHR antagonist: 21; RGS4 inhibitor: -4%; Akt phos inh: inactive; LDHA block: -32*; GRP78 ERSR act: -3%

What do the screens show for `O=C(COC(=O)c1ccccc1NC(=O)c1ccco1)Nc1ccc2c(c1)OCO2`?
TCR activator: 1%; TSHR antagonist: -6; RGS4 inhibitor: 4%; Akt phos inh: -102%*; LDHA block: -2; GRP78 ERSR act: 0%

What do the screens show for `O=C(Nc1ccc(Oc2ccccc2)cc1)c1ccc(Cn2c(=O)[nH]c3ccsc3c2=O)cc1`?
TCR activator: -2%; TSHR antagonist: 4; RGS4 inhibitor: -32%; Akt phos inh: inactive; LDHA block: -24; GRP78 ERSR act: -5%

Results for CCn1c2ccccc2c2cc(/C=C3/C=Cc4ccccc43)ccc21 ?
LDHA block: -55*; GRP78 ERSR act: 0%

How did CCC1CCCCN1S(=O)(=O)c1ccc(NC(=O)c2nc(S(C)(=O)=O)ncc2Cl)cc1 (stereo not given) do in these assays?
TCR activator: 2%; TSHR antagonist: -84*; RGS4 inhibitor: inconclusive; Akt phos inh: inactive; LDHA block: 0; GRP78 ERSR act: -19%

Compound activity as filed in PubChem.
